# Data taken from ChEMBL document CHEMBL1961873, “Compounds: GSK PKIS; Assays: Nanosyn kinase panel” (2012).
# Tests used:
# [1] = target: Sphingosine kinase 1 (Homo sapiens) (UniProt Q9NYA1); details: at 1 µM;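 note: mean SPHK1 inhibition value reported from the GSK PKIS kinase panel screen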
# [2] = target: T1, Sphingosine kinase 2 (Homo sapiens) (UniProt Q9NRA0); details: at 0.1 µM
# T1 sequence (whole entry): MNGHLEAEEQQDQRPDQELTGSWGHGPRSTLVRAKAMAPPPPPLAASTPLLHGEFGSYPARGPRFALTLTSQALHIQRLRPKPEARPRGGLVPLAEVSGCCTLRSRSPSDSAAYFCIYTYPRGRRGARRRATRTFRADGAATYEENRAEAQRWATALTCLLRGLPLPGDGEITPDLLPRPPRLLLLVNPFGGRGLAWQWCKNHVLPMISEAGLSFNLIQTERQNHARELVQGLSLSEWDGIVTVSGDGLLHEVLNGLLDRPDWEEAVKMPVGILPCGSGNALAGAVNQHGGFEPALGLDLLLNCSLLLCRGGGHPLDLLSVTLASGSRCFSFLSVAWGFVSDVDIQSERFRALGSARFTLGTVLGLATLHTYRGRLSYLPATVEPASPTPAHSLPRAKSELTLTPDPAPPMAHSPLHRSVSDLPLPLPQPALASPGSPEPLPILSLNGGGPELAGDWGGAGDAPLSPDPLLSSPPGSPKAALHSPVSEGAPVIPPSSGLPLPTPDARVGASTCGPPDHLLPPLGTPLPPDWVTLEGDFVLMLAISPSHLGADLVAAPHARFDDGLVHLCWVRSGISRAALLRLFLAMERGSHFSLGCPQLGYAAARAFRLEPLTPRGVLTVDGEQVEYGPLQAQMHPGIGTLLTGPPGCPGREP
# [3] = target: T1, Sphingosine kinase 2 (Homo sapiens); details: at 1 µM
# [4] = target: Casein kinase II subunit alpha (Homo sapiens) (UniProt P68400); details: at 0.1 µM
# Sequence of Casein kinase II subunit alpha (Homo sapiens) (P68400 whole entry, looked up): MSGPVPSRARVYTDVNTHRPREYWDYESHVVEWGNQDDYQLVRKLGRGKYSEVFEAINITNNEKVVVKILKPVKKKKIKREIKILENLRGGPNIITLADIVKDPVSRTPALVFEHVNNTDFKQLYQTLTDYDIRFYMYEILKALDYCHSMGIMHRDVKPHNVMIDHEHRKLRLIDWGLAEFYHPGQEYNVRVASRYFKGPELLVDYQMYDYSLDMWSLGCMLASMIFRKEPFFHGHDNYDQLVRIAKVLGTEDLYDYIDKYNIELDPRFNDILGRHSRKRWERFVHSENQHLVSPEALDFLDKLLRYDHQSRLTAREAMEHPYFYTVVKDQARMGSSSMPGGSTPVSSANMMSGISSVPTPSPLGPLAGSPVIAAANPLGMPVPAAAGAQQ
# [5] = target: Casein kinase II subunit alpha (Homo sapiens) (UniProt P68400); details: at 1 µM
# [6] = target: T2, Inhibitor of nuclear factor kappa-B kinase subunit alpha (Homo sapiens) (UniProt O15111); details: at 0.1 µM
# T2 sequence (whole entry): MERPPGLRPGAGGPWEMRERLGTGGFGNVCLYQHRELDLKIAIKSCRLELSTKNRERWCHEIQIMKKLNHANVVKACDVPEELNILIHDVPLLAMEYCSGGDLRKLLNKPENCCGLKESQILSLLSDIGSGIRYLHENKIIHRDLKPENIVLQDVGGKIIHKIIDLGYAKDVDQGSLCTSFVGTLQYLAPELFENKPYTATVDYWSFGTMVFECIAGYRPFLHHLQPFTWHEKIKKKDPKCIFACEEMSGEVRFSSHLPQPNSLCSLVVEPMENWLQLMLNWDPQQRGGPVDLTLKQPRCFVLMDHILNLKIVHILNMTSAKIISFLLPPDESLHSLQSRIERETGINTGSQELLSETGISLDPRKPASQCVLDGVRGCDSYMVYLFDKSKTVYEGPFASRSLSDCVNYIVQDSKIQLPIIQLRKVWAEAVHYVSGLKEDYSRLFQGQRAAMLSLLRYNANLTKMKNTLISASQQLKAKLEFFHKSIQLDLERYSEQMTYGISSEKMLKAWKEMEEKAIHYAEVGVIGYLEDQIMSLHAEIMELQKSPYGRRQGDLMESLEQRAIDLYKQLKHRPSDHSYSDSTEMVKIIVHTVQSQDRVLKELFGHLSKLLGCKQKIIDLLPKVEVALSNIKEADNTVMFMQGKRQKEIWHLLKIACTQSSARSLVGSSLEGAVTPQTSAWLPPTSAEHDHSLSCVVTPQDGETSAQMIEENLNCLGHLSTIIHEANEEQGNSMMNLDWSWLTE
# [7] = target: T2, Inhibitor of nuclear factor kappa-B kinase subunit alpha (Homo sapiens); details: at 1 µM
# [8] = target: T3, Inhibitor of nuclear factor kappa-B kinase subunit beta (Homo sapiens) (UniProt O14920); details: at 0.1 µM
# T3 sequence (whole entry): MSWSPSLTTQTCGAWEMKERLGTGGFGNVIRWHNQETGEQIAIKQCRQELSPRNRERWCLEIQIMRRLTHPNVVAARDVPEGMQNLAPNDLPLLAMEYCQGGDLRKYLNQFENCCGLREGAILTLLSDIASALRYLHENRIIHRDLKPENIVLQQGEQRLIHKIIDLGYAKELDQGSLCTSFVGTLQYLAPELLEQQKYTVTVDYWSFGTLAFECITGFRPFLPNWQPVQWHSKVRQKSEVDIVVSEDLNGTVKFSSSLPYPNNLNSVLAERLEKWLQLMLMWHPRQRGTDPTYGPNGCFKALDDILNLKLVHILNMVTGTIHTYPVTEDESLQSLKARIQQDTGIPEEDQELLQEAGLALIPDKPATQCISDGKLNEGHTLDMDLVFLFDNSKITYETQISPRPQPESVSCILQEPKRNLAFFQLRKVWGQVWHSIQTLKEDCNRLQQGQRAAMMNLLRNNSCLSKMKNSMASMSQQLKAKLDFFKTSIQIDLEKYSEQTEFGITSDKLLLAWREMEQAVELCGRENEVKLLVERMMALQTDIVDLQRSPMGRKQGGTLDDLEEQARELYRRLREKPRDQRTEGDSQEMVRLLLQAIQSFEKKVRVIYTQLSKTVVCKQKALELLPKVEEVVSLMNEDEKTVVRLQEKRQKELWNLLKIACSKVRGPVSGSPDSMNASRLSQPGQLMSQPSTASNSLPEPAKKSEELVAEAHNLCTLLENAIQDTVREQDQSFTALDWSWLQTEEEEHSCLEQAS
# [9] = target: T3, Inhibitor of nuclear factor kappa-B kinase subunit beta (Homo sapiens); details: at 1 µM
# [10] = target: T4, Inhibitor of nuclear factor kappa-B kinase subunit epsilon (Homo sapiens) (UniProt Q14164); details: at 0.1 µM
# T4 sequence (whole entry): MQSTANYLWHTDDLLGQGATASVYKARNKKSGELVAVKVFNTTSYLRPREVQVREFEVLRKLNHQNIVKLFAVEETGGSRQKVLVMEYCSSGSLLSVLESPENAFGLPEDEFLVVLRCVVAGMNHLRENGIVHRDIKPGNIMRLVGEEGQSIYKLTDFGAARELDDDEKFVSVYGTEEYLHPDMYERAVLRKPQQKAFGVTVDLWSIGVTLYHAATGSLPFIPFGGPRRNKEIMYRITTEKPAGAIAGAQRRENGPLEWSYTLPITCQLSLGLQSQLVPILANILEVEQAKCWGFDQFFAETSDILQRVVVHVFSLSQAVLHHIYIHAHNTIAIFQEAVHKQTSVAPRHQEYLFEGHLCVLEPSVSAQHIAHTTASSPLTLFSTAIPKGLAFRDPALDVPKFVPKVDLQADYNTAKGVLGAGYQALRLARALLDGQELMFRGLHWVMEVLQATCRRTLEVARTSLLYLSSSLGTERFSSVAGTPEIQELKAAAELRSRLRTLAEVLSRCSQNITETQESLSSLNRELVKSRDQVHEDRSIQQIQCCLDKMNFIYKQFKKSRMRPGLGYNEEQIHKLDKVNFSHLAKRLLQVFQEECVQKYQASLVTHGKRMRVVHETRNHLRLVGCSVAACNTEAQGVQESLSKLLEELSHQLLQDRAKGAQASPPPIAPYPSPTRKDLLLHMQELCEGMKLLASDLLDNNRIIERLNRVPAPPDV
# [11] = target: T4, Inhibitor of nuclear factor kappa-B kinase subunit epsilon (Homo sapiens); details: at 1 µM
# [12] = target: T5, Serine/threonine-protein kinase Nek1 (Homo sapiens) (UniProt Q96PY6); details: at 0.1 µM
# T5 sequence (whole entry): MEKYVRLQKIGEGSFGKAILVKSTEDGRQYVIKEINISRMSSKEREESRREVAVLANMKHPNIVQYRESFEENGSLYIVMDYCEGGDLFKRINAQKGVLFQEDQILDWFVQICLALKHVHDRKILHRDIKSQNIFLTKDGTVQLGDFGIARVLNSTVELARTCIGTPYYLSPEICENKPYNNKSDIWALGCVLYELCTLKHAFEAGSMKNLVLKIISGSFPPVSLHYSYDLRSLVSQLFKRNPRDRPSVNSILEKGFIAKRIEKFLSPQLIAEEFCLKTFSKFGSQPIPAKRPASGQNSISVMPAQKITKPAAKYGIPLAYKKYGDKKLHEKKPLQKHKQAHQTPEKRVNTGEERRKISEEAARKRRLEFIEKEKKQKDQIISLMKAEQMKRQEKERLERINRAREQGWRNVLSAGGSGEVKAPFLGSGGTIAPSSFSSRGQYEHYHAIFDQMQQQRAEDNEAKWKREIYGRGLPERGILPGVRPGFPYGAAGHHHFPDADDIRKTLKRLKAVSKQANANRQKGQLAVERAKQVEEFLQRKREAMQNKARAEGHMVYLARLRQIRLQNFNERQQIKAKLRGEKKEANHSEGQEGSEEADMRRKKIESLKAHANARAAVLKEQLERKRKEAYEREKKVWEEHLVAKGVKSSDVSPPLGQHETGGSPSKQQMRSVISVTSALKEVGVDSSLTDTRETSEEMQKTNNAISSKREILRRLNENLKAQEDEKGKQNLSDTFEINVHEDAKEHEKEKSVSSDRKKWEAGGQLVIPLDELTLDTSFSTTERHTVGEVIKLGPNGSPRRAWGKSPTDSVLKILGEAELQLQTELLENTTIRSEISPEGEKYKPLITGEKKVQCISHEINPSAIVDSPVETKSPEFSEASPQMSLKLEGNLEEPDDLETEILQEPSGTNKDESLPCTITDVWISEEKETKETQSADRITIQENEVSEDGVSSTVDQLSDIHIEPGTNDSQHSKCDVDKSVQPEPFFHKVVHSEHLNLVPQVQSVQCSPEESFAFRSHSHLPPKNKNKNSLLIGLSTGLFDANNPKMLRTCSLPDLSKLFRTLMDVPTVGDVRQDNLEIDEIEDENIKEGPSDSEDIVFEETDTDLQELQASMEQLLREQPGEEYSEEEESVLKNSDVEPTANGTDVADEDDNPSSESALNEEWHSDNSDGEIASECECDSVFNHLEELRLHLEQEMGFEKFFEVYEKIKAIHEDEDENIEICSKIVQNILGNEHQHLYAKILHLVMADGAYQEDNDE
# [13] = target: T5, Serine/threonine-protein kinase Nek1 (Homo sapiens); details: at 1 µM
# [14] = target: T6, Serine/threonine-protein kinase Nek2 (Homo sapiens) (UniProt P51955); details: at 0.1 µM
# T6 sequence (whole entry): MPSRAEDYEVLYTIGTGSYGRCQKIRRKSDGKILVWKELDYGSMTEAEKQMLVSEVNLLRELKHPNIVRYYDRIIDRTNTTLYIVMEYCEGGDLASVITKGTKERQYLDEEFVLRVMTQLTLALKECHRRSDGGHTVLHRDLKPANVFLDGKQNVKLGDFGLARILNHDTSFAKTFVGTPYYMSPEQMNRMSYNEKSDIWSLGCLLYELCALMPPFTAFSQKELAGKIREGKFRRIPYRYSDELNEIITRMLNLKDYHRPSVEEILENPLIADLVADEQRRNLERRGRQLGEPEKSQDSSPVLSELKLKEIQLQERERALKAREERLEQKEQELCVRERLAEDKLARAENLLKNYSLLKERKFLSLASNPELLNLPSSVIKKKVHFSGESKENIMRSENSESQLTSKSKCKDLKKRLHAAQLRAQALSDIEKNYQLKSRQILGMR
# [15] = target: T6, Serine/threonine-protein kinase Nek2 (Homo sapiens); details: at 1 µM
# [16] = target: Serine/threonine-protein kinase Nek6 (Homo sapiens) (UniProt Q9HC98); details: at 0.1 µM
# Sequence of Serine/threonine-protein kinase Nek6 (Homo sapiens) (Q9HC98 whole entry): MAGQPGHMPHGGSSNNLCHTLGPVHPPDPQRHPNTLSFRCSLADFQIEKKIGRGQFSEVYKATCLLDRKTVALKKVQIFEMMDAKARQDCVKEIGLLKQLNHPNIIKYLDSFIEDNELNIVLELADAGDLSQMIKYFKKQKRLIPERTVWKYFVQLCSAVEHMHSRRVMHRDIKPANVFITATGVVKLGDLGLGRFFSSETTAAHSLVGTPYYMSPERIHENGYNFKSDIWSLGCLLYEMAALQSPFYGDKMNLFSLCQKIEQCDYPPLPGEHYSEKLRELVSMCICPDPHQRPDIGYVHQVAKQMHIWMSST
# [17] = target: Serine/threonine-protein kinase Nek6 (Homo sapiens) (UniProt Q9HC98); details: at 1 µM
# [18] = target: Serine/threonine-protein kinase Nek7 (Homo sapiens) (UniProt Q8TDX7); details: at 0.1 µM
# Sequence of Serine/threonine-protein kinase Nek7 (Homo sapiens) (Q8TDX7 whole entry, looked up): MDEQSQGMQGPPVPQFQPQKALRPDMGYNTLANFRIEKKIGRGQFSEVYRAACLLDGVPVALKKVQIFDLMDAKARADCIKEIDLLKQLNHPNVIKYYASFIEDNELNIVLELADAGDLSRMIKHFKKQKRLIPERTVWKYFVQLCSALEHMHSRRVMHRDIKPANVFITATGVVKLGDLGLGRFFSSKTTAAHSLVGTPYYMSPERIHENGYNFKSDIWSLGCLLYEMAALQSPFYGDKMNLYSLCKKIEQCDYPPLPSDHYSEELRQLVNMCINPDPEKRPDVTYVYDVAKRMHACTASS
# [19] = target: Serine/threonine-protein kinase Nek7 (Homo sapiens) (UniProt Q8TDX7); details: at 1 µM
# [20] = target: T7, Serine/threonine-protein kinase Nek9 (Homo sapiens) (UniProt Q8TD19); details: at 0.1 µM;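 note: reported value is the mean percent inhibition of NEK9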
# T7 sequence (whole entry): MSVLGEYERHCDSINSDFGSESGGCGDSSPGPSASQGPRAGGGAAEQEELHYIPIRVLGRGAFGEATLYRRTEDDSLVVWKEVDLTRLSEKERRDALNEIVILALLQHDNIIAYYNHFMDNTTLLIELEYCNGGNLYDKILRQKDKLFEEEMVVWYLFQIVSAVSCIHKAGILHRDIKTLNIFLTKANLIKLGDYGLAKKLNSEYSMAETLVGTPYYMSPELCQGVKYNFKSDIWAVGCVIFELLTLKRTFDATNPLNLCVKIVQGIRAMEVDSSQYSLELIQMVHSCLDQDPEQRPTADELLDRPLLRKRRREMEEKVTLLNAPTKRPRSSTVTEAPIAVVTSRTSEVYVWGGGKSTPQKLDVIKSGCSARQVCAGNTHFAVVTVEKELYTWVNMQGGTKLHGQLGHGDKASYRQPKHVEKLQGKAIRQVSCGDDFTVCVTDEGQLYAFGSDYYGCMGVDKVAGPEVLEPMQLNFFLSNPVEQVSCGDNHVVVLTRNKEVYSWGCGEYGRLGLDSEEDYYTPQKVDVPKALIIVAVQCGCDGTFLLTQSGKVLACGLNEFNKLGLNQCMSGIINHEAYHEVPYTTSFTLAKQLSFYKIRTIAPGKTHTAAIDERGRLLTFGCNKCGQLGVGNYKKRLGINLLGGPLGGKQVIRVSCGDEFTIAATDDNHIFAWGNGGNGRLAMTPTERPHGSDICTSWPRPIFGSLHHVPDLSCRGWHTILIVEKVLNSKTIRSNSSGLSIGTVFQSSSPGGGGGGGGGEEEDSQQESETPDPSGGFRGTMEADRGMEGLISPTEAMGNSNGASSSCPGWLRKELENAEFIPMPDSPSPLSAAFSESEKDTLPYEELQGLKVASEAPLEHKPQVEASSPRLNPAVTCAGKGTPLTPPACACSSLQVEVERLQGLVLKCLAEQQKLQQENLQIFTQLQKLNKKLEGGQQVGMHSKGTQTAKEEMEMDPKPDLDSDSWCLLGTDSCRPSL
# Sequence of Sphingosine kinase 1 (Homo sapiens) (Q9NYA1 whole entry): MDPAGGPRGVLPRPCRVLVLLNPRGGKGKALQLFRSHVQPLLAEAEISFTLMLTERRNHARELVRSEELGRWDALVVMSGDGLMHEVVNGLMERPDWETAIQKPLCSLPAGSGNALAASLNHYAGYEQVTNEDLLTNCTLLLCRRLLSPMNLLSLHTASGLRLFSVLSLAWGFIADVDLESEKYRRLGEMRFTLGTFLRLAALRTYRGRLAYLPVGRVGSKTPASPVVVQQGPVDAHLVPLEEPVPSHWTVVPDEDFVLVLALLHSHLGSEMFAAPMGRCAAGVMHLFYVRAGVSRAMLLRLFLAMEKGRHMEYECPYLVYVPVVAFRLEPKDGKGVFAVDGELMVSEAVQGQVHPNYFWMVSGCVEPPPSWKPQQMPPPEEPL
smiles,measurement,setting,value
CCOc1ccc2c(-c3ccnc(Nc4cc(OC)cc(C(F)(F)F)c4)n3)cnn2n1,inhibition,[1],1.71%
same,inhibition,[2],4.25%
same,inhibition,[3],0%
same,inhibition,[4],4.76%
same,inhibition,[5],15.3%
same,inhibition,[6],-1.77%
same,inhibition,[7],4.02%
same,inhibition,[8],-0.06%
same,inhibition,[9],-2.55%
same,inhibition,[10],2.74%
same,inhibition,[11],26.5%
same,inhibition,[12],1.06%
same,inhibition,[13],2.42%
same,inhibition,[14],1.26%
same,inhibition,[15],0.94%
same,inhibition,[16],-0.49%
same,inhibition,[17],1.7%
same,inhibition,[18],2.79%
same,inhibition,[19],2.42%
same,inhibition,[20],3.87%
